Laboratory results from PubChem BioAssay (EPA / NIEHS).
Inconclusive results are not listed. The source made the active and inactive calls. How the source made its calls: active means hit-call score of the fitted dose curve at least 0.9, where 1 is the maximum; inconclusive means response in the unintended direction; inactive means score below 0.9.

Assay: ACEA_AR_agonist_AUC_viability: ACEA Biosciences xCELLigence Real-Time Cell Analysis on Androgen Receptor Agonism for Viability (AID 2283775);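 on AC50: viability read 80 hours after compound addition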
How it was run: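 22Rv1 cells; impedance growth kinetics; 8-pt 1:4 dilutions from 100 uM top final, ≤0.5% DMSO; n = 2; 80 h read; AUC viability, loss-of-signal vs DMSO.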

SMILES | outcome | AC50
Cc1cc(C)c(C(=O)O)c(C)c1 | inactive | 
CC1=NN(c2cc(S(=O)(=O)O)ccc2Cl)C(=O)C1N=Nc1ccccc1 (stereo unspecified) | inactive | 
Cc1ccc(C(C)c2ccc(C)c(C)c2)cc1C | inactive | 
CCN(CCC#N)c1ccc(N=Nc2c(Cl)cc([N+](=O)[O-])cc2Cl)cc1 |  | 3.43 µM (active)
CCCCCCCCCCCCCOP(=O)(O)O | inactive | 
OC1CCCCCCCCCCC1 | inactive | 
CC/C=C\C/C=C\C/C=C\CCCCCCCC(=O)O | inactive | 
Oc1ccc(Cl)cc1Cc1cc(Cl)ccc1O |  | 11.5 µM (active)
CNC(=S)NN | inactive | 
CCCCCCC1(C)CCC(=O)O1 (stereo unspecified) |  | 1.1 µM (active)
CCOC(=O)CC | inactive | 
O=C(c1ccccc1)C1CCC1 | inactive | 
CCCCCCCOC(=O)CCC | inactive | 
CCCCCCCC/C=C\CCCCCCCC(=O)O | inactive | 
CCCCCCCCO[C@@H]1O[C@H](CO)[C@@H](O)[C@H](O)[C@H]1O | inactive | 
CC=C1CC2C=CC1C2 (stereo unspecified) | inactive | 
O=C(C(Cl)Cl)N1CCOC12CCCCC2 |  | 9.81 µM (active)
CCCc1ccc(OC)cc1 | inactive | 
c1c[nH]cn1 | inactive | 
CCCCC(CC)CCC(CC(C)C)OS(=O)(=O)O (stereo unspecified) |  | 4.29 µM (active)
CC1=CC[C@H]2C[C@@H]1C2(C)C | inactive | 
CCCCCCCC[N+](C)(CCCCCCCC)CCCCCCCC |  | 1.03 µM (active)
C1=Cc2ccccc2C1 | inactive | 
CN(C)c1ccc(C(=N)c2ccc(N(C)C)cc2)cc1 |  | 3.18 µM (active)
NC(=O)N=NC(N)=O | inactive | 
CCCCC/C=C\C/C=C\CCCCCCCC(=O)OC | inactive | 
